Measurements from article PMC7155171, “Probing the Open Global Health Chemical Diversity Library for Multistage-Active Starting Points for Next-Generation Antimalarials” (ACS Infectious Diseases, 2020).

Legend:
[1] = system: P. berghei liver stage (PbLuc); parameters: species or system HepG2-A16-CD81; P. berghei luciferase sporozoite infection of hepatocytes, liver stage luminescence; settings: inhibitor; for PbLuc primary screen (10uM): inhibition % (n=1): 48 h
[2] = system: HepG2-A16-CD81 hepatocytes; parameters: Uninfected hepatocyte viability, CellTiter-Glo luminescence; settings: cytotoxicity primary screen, inhibitor

Structure (SMILES) | PbLuc primary screen (10uM): inhibition % (n=1) [1] | PbLuc primary screen (2uM): inhibition % (n=1) [1] | HepG2 toxicity primary screen (10uM): inhibition % (n=1) [2]
COCCCC(=O)N1CC(=O)Nc2cc(Br)ccc21 [DDD01075689] | -20.4% | 22.41% | 5.89%
O=C(CNC(=O)N1CCc2c([nH]c3ccc(Cl)cc23)C1)N1CCOCC1 [DDD01035668] | 18.2% | -2.915% | 8.32%
CSc1cccc(NC(=O)Nc2c(O)c3ccccc3oc2=O)c1 [DDD01037688] | 1.86% | 28.0462% | 4.45%
Cc1[nH]n(C2CCCC2)c2nc(C(C)(C)CN3CCN(C)CC3)nc1-2 [DDD01248613] | 49.4% | 34.18% | -6.61%
Cc1cc(=O)n(-c2ccc3nnc(C)n3n2)[nH]1 [DDD01038570] | 6.83% | 18.99% | 9.24%
CN(CCCc1ccccc1)C(=O)CCC1=NC(=C2N=CN=N2)NO1 [DDD01062165] | 22% | -4.851% | -44.845%
CCc1nn2c(N)c(C#N)nnc2c1-c1ccc(OC)cc1 [DDD01035159] | 22.9% | 19.08% | -3.73%
CCc1c(C)[nH]c2cc(C3CCN(Cc4cccnc4)C3)nn2c1=O (stereo not drawn) [DDD01060570] | -33.4% | 31.56% | -25.4%
COc1cc2c(cc1-c1nc3c[nH]n(C(C)C(C)C)c-3n1)OCO2 (stereo not drawn) [DDD01255421] | 31.9% | 7.665% | 8.61%
Cn1nc(C2CC2)c(-c2ccc3c(c2)OCO3)c1N [DDD01074640] | 16.5% | 58.6% | -47.475%
Cc1[nH]n(C2CCS(=O)(=O)C2)c(=O)c1Cc1cccc(Cl)c1 (stereo not drawn) [DDD01026994] | 28.5% | 34.05% | -46.865%
CCc1c(C)[nH]c2cc(C3CCN(Cc4cccc(F)c4)C3)nn2c1=O (stereo not drawn) [DDD01060569] | 77.3% | 65.74% | -6.43%
Cc1nsc(N2CCCN(CC(=O)N(C)C3CC3)CC2)n1 [DDD01066804] | 68.5% | -11.55% | -3.98%
COc1ccc(F)cc1-c1nc2c(C3CC3)[nH]n(C)c-2n1 [DDD01250494] | -12.1% | -45.41% | -2.18%
Cc1nc(=O)cc(CCNC(=O)CC[C@@H]2CCCN3CCCC[C@H]23)[nH]1 [DDD01256003] | 44.8% | 42.6913% | 0.956%
CCCc1nn(C)c(N)c1-c1ccc2c(c1)OCO2 [DDD01074641] | 27.6% | 5.918% | -51.45%
Cc1[nH]c2cc(C3CCN(Cc4ccccc4F)C3)nn2c(=O)c1C (stereo not drawn) [DDD01060615] | 61.7% | 28.64% | 5.52%
Cc1[nH]n(C2CCS(=O)(=O)C2)c(=O)c1CCc1ccccc1 (stereo not drawn) [DDD01026977] | 5.33% | -33.83% | -50.25%
CCn1[nH]cc2nc(-c3ccc(OC)c(COC)c3)nc1-2 [DDD01253750] | -45.8% | 0.5819% | 6.34%

Structure (SMILES) | PbLuc primary screen (10uM): inhibition % (n=1) [1] | PbLuc primary screen (2uM): inhibition % (n=1) [1] | HepG2 toxicity primary screen (10uM): inhibition % (n=1) [2]
COc1cc2c(cc1-c1nc3c[nH]n(C(C)C4CC4)c-3n1)OCO2 (stereo not drawn) [DDD01244142] | 34% | 67.28% | 4.82%
Clc1cccc(-c2cccc(N3CCC(NC4CCOCC4)CC3)c2)c1 [DDD01252000] | 84% | -46.68% | -4.24%
Cc1[nH]n(C2CCS(=O)(=O)C2)c(=O)c1Cc1ccccc1 (stereo not drawn) [DDD01026976] | 36.9% | -17.38% | -44.6%
CCc1c(C)[nH]c2cc(C3CCN(CCc4ccccc4)C3)nn2c1=O (stereo not drawn) [DDD01060567] | 83.3% | 20.31% | -20.1%
Cn1ccc(C(=O)N2CCCC(c3cc(=O)n(C)[nH]3)C2)n1 (stereo not drawn) [DDD01060541] | 36.4% | 2.044% | -13.7%
Cc1[nH]n(C2CCCCC2)c2nc(C(C)(C)CN3CCOCC3)nc1-2 [DDD01254749] | -16.9% | 48.54% | -3.64%
CCc1cc(=O)n2nc(C3CCCN3C(=O)c3ccccn3)cc2[nH]1 (stereo not drawn) [DDD01057178] | 18.85% | -15.38% | -0.805%
CCc1c(C)nn2c(=O)cc(C3CCN(C(=O)c4ccccn4)C3)[nH]c12 (stereo not drawn) [DDD01056906] | 44.95% | -16.2% | 6.7%
CCc1cc(=O)n2nc(C3CCN(C(=O)c4cccnc4)CC3)cc2[nH]1 [DDD01057176] | 13.3% | -5.593% | 7.09%
CCn1[nH]cc2nc(-c3cc(OC)c(OC)cc3OC)nc1-2 [DDD01254934] | 26.5% | 13.04% | -2.61%
CCn1[nH]cc2nc(-c3cc4c(cc3OC)OCO4)nc1-2 [DDD01244413] | -7.2% | 27.42% | -2.99%
Cc1[nH]c2cc(C3CCN(Cc4cccc(F)c4F)C3)nn2c(=O)c1C (stereo not drawn) [DDD01270135] | 90.4% | 18.8% | 0.333%
COc1cccc(C2=NN=CC2=C2NC(CN3CCCC3)=NO2)c1 [DDD01247208] | 34% | 45.82% | -23.2%
Cc1cc(=O)n2nc(C3CCN(C(=O)c4ccccn4)CC3)cc2[nH]1 [DDD01057174] | 7.55% | -10.49% | -3.3635%
Cc1ccc(S(=O)(=O)Cc2noc([C@@H]3C[C@@H](O)CN3C(C)C)n2)cc1 [DDD01025534] | 44.5% | 0.1961% | 0.317%
Cn1nc(C2CCC2)c(-c2ccc3c(c2)OCO3)c1N [DDD01074643] | 64.7% | 14.0603% | -42.27%
Cc1ncc(CN2CCc3c([nH]c4cc(C5CC5)nn4c3=O)C2)n1C [DDD01058398] | 47.1% | 42.53% | 6.62%
Cc1cccc(C2N3CCC4(CC3)c3[nH]c5ccccc5c3CCN24)n1 (stereo not drawn) [DDD01058402] | -19.7% | 38.22% | 8.06%
COc1cc(F)ccc1-c1nc2c(C3CC3)[nH]n(C)c-2n1 [DDD01248843] | -24.9% | -27.89% | -1.72%

Structure (SMILES) | PbLuc primary screen (10uM): inhibition % (n=1) [1] | PbLuc primary screen (2uM): inhibition % (n=1) [1] | HepG2 toxicity primary screen (10uM): inhibition % (n=1) [2]
CN(Cc1ccc(F)c(F)c1)C(=O)CCC1=NC(=C2N=CN=N2)NO1 [DDD01062114] | 55.4% | 6.397% | -43.56%
COc1cc2c(cc1-c1nc3c[nH]n(C(C)C)c-3n1)OCO2 [DDD01249461] | 7.31% | 60.13% | -6.85%
CCc1ccc(NC(=O)Nc2c(O)c3ccccc3oc2=O)cc1 [DDD01037337] | -11.4% | 49.69% | 5.95%
CCc1nc(CN(C)C2CCN(CCn3cc(C#N)cn3)C2)no1 (stereo not drawn) [DDD01304196] | 41.4% | -38.96% | -6.12%
CCC(CO)N(Cc1cccnc1)C(=O)c1ccc(C(F)(F)F)[nH]c1=O (stereo not drawn) [DDD01253913] | -28.9% | 20.89% | -1.12%
Cc1nnsc1C(=O)N1CCCCC1c1cc2[nH]c(C)c(C)c(=O)n2n1 (stereo not drawn) [DDD01059036] | 19.3% | -26.26% | -5.93%
Cc1[nH]n(C2CCS(=O)(=O)C2)c(=O)c1Cc1ccc(Br)cc1 (stereo not drawn) [DDD01026979] | 43.4% | 14.54% | -41.615%
COc1ccc(-c2c(C(C)C)nn3c(N)c(C#N)nnc23)cc1 [DDD01035184] | 53.1% | 9.631% | -12.2%
Fc1cccc(C2=NN=CC2=C2NC(CN3CCOCC3)=NO2)c1 [DDD01244908] | 13.7% | 24.36% | -7.58%
Cc1ccc(CN2CCc3c([nH]c4cc(C5CC5)nn4c3=O)C2)s1 [DDD01058491] | 44.3% | 31.81% | -3.69%
Cc1ccccc1CN(C)C(=O)CCC1=NC(=C2N=CN=N2)NO1 [DDD01062116] | 13.7% | 27.4706% | -42.09%
Cc1ncsc1C(=O)N1CCCCC1c1cc2[nH]c(C)c(C)c(=O)n2n1 (stereo not drawn) [DDD01059037] | -26.2% | 11.32% | -8.94%
COCCC(=O)N1CCC(c2cc(=O)n(C)[nH]2)C1 (stereo not drawn) [DDD01060470] | 0.301% | 15.3% | -23.1%
COCC(=O)Nc1[nH]nc2c1c(C)nn2Cc1cccc(OC)c1 [DDD01063147] | -14.8% | 27.76% | -11.7%
COc1ccc(-c2c(C)nn3c(N)c(C#N)nnc23)cc1 [DDD01035158] | 3.19% | -31.95% | -8.26%
Cc1[nH]n(Cc2ccc(F)cc2)c2nnc(N)c1-2 [DDD01012470] | 78.2% | 11.14% | 1.11%
CCc1cc(=O)n2nc(C3CCN(C(=O)c4ccccn4)CC3)cc2[nH]1 [DDD01057364] | -2.695% | 26.22% | 2.29%
CCc1c(C)nn2c(=O)cc(C3CCN(C(=O)C4CC4)C3)[nH]c12 (stereo not drawn) [DDD01057056] | 26.6% | 11.53% | 1.97%
CCc1c(C)nn2c(=O)cc(C3CCN(C(=O)c4cnn(C)c4)C3)[nH]c12 (stereo not drawn) [DDD01056908] | 9.3875% | -18.64% | 4.85%
